Compound activity from PubChem.
Rows were chosen to be rich in hits. Some 4.6% of all compounds tested hit in one or more screens of this group.
SKKanGAS inh: inhibitors of SKKanGAS S. pyogenes growth in kanamycin (SK-promoter or general growth effect); AID 1662; hit rate 1.3% among 300,000; BacTiter-Glo, 6 h; inhibition, % at 7.5 µM;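 active = mean replicate score, as percent of positive control median, at least 50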;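 note: strain carries kanamycin resistance gene driven by streptokinase promoter and grows in 40 µg/ml kanamycin; loss of luminescence reflects streptokinase promoter inhibition or plain growth inhibition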
tim23-1 inh: growth inhibitors of tim23-1 mutant yeast; inhibition, % at 20 µM; S. cerevisiae tim23-1 growth, BacTiter-Glo luminescence, 24 h; hit rate 1.3% among 330,000; AID 463212;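 active = growth inhibition of the mutant yeast at or above 50%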;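 note: temperature-sensitive mutant grown at 25 °C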
tim10-1 inh: inhibits growth of tim10-1 mutant yeast | AID 463190 | inhibition, % at 20 µM | hit rate 2.2% among 330,000 | S. cerevisiae tim10-1 ts strain growth, BacTiter-Glo, 24 h;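 active = inhibition of at least 40%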;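 note: mutant grown at 25 °C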
NALP3 yeast inh: inhibitors of NALP3 inflammasome in yeast; Yeast reconstituted NLRP3/ASC/caspase-1, beta-gal luminescence, 24 h; inhibition, % at 10 µM; hit rate 0.39% among 330,000; AID 2825;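 active = inhibition of 50% or more; inactive = inhibition below 50%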
TIM10 inh: inhibits growth of TIM10 yeast strain | hit rate 1.4% among 330,000 | inhibition, % at 10 µM | S. cerevisiae TIM10 strain growth, BacTiter-Glo luminescence, 24 h | AID 463195;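 active = inhibition of 40% or more at the single tested concentration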;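 note: wild-type TIM10 isogenic control strain grown at permissive 25 °C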
tim10 confirm: confirmation of TIM10 yeast growth inhibitors; inhibition, % at 10 µM; hit rate 63% among 4,600; shares compounds with TIM10 inh; S. cerevisiae tim10 strain growth, BacTiter-Glo luminescence, 24 h; AID 463215;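 active = inhibition of yeast growth at or above a set limit in either of two replicates at 10 µM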; note: this counterscreen used the strain with wild-type TIM10
Large screens that a line does not name were inactive (follow-up assays come after a bar, where shown).

CCc1cccc(C)c1NC(=S)NCC1CCN(c2ccc(OC)cc2)C1 (centres undefined)	TIM10 inh 57 | tim10 confirm 59
Cc1ccc(-c2csc3ncnc(NCCN4CCOCC4)c23)cc1	none
CC(c1ccco1)N(C(=O)c1ccccc1NS(=O)(=O)c1ccc(Cl)cc1)c1ccccn1 (centres undefined)	TIM10 inh 45 | tim10 confirm 41
O=C1S/C(=C\c2ccc(N3CCOCC3)o2)C(=O)N1Cc1c(F)cccc1Cl	none
Cc1ccc(Cn2cnc3ccccc32)cc1C	TIM10 inh 40 | tim10 confirm inactive
CC(C)(C)c1nnc(NC(=S)Nc2ccccc2)s1	TIM10 inh 45 | tim10 confirm inactive
O=C(Cc1ccccc1)N/N=C/c1cc(Br)cc(Cl)c1O	SKKanGAS inh 97, TIM10 inh 45 | tim10 confirm 51
Brc1ccc(CSc2nnc(-c3cnccn3)n2Cc2ccco2)cc1	TIM10 inh 45 | tim10 confirm inactive
N#C/C(=C\c1cccc(O)c1)c1nc2ccccc2o1	none
O=C(Nc1ccc(Cc2ccncc2)cc1)c1cccs1	TIM10 inh 41 | tim10 confirm inactive
CC(=O)C(Sc1nc(NC(C)(C)C)nc(N(C)C)n1)C(C)=O	TIM10 inh 44 | tim10 confirm inactive
CCn1c(SCC(=O)Nc2ccc(N3CCOCC3)cc2)nnc1C1CC1	none (no result: SKKanGAS inh)
CCCN1CCN(c2ncnc3scc(C4COc5ccccc5O4)c23)CC1 (centres undefined)	none
Cc1cccc(C(=O)OC(C)C(=O)Nc2ccc(S(=O)(=O)Nc3ncccn3)cc2)c1C (centres undefined)	none (no result: SKKanGAS inh)
O=C(COC(=O)C1CC2C=CC1C2)Nc1c(Br)cc([N+](=O)[O-])cc1Br (centres undefined)	none (no result: SKKanGAS inh)
Cc1cc(C)c2c(=O)n(CC(=O)Nc3cccc(F)c3)sc2n1	none
CC1=NN(c2ccccc2)C(=O)/C1=C\C=C\c1ccccc1	TIM10 inh 54 | tim10 confirm 38
CC(C)[C@H](NC(=O)c1ccccc1Cl)C(=O)OCC(=O)NCc1ccc2c(c1)OCO2	none (no result: SKKanGAS inh)
CCOc1ccc(NC(=O)CSc2nnnn2C2CCCC2)cc1	none
Cc1ccc(C)c(NC(=S)N/N=C/C(C)c2ccccc2)c1 (centres undefined)	TIM10 inh 49 | tim10 confirm inactive
O=C1CC(c2cccc(Cl)c2)CC(O)=C1C=Nc1cccc(Cl)c1 (centres undefined)	TIM10 inh 79 | tim10 confirm 80
O=C(Nc1ccc(C(F)(F)F)cc1)c1cc(S(=O)(=O)NCC2COc3ccccc3O2)ccc1F (centres undefined)	SKKanGAS inh inconclusive, TIM10 inh 42 | tim10 confirm 45
Cc1nc(S/C(C(=O)O)=C2/C(=O)Nc3ccccc32)n[nH]1	TIM10 inh 41 | tim10 confirm 38
Cc1cc(C)c(C(=O)NCC(=O)c2ccccc2)c(C)c1	none
CCOC(=O)c1cnc2c(ccc3ccccc32)c1NCCO	TIM10 inh 61 | tim10 confirm 69
COc1cccc(-c2ccc(SCC(=O)c3ccccc3)nn2)c1	TIM10 inh 42 | tim10 confirm 42
Cc1cccc(CN2CCSc3sccc3C2=O)c1	none
CCOc1cccc(CN(C)CC2CCCN(CCc3ccc(Cl)cc3)C2)c1O (centres undefined)	none
O=C(NCCCN1CCCC1)c1ccc(CS(=O)(=O)c2c(Cl)cccc2Cl)o1	none
O=C(Nc1ccc2c(c1)ncn2-c1ccccc1)c1ccco1	TIM10 inh 51 | tim10 confirm 50
O=C(N/N=C/c1ccc([N+](=O)[O-])o1)c1sc2ccccc2c1Cl	TIM10 inh 69 | tim10 confirm 65
O=C(Nc1ccc(N2CCN(C(=O)c3ccccc3)CC2)c(Cl)c1)c1ccco1	TIM10 inh 45 | tim10 confirm 36
CCOc1cc(S(=O)(=O)Nc2ccccc2CC)ccc1Cl	none
O=C(NC(=S)N1CCN(c2ccc(Cl)cc2[N+](=O)[O-])CC1)c1ccco1	none
Cn1cccc1/C=N/NC(=O)c1sc2ccccc2c1Cl	TIM10 inh 46 | tim10 confirm 49
Oc1[nH]c2ccccc2c1N=Nc1cccc(Cl)c1	none
CCc1ccccc1NC(=S)NCC1CCN(c2ccc(OC)cc2)C1 (centres undefined)	TIM10 inh 40 | tim10 confirm 53
O=C(O)c1cccc(N2C(=O)CSC2c2ccccc2)c1 (centres undefined)	none
CCN(CCn1cccn1)C(=O)C1CCC(=O)N(CC2CCCCC2)C1 (centres undefined)	none
CCN(CC)c1ccc(/C=N/NC(=S)NCc2ccccc2)cc1	TIM10 inh 44 | tim10 confirm inactive
Cc1ccc(Cc2cnc(NC(=O)c3cccs3)s2)cc1	SKKanGAS inh 78, TIM10 inh 54 | tim10 confirm inactive
CC(C)N1CCc2c(sc(NC(=O)c3nc4ccccc4s3)c2C(N)=O)C1	TIM10 inh 44 | tim10 confirm inactive
O=C(NNC(=O)c1ccc(Oc2cc(Cl)cc(Cl)c2)o1)c1ccccc1	none
Nc1c2c(nc3sc4c(c13)CCCC4)-c1ccccc1CC2	TIM10 inh 43 | tim10 confirm 41
CCOC(=O)c1cccc(NC(=O)c2ccco2)c1	TIM10 inh 46 | tim10 confirm inactive
COc1ccc(NC(=O)c2ccccc2F)cc1Cl	none
COc1ccccc1C(=O)NCCC(=O)Nc1ccc(OC(F)(F)F)cc1	none
CCn1c(=O)c(C(=O)NCc2cccnc2)c(O)c2ccccc21	TIM10 inh 44 | tim10 confirm 33
CSc1nc(=S)n(-c2ccc([N+](=O)[O-])cc2)c(C)c1C(C)=O	none
O=C(Nc1ccc2nc(-c3cccs3)[nH]c2c1)c1cccs1	TIM10 inh 52 | tim10 confirm 33
CCC1(c2ccc(F)cc2)NC(=O)N(CC(=O)N2CC(=O)Nc3ccccc32)C1=O (centres undefined)	none
O=C(Nc1cc(Br)ccc1O)c1cc(-c2ccco2)on1	none (no result: tim23-1 inh, tim10-1 inh, NALP3 yeast inh, TIM10 inh)
CC(C)(C)c1ccc(/C=C(\c2nc3ccccc3[nH]2)S(=O)(=O)c2ccccc2)cc1	TIM10 inh 47 | tim10 confirm 33
O=C(CNC(=O)c1cccc([N+](=O)[O-])c1)NC1CCCc2ccccc21 (centres undefined)	none (no result: SKKanGAS inh)
COc1ccc2oc(=O)c(-c3csc(Nc4ccc(O)cc4)n3)cc2c1	SKKanGAS inh 104, TIM10 inh 41 | tim10 confirm inactive
CC(=O)c1c(C)[nH]c(C(=O)OCC(=O)N2CC(C)OC(C)C2)c1C (centres undefined)	none
COc1ccc(CNC(=S)N/N=C/c2ccc(OC)c(OC)c2)cc1	TIM10 inh 40 | tim10 confirm inactive
CCCCCCOC(=O)Sc1nc2ccccc2o1	TIM10 inh 77 | tim10 confirm 72
COc1ccc(C(=O)NCC(=O)OCc2c(Cl)cccc2Cl)cc1OC	none (no result: SKKanGAS inh)
O=C1/C(=C\c2cccnc2)CCc2ccccc21	TIM10 inh 44 | tim10 confirm 40
Cc1cc(NC(=O)CSc2nnc(-c3ccccc3F)n2N)no1	none (no result: SKKanGAS inh)
CC(=O)NC1=NC(=O)/C(=C/c2cn(C(C)=O)nc2-c2ccccc2)S1	none
O=C(NCCc1ccccc1)c1ccccc1F	none
